Drawing on ChEMBL document CHEMBL2218924, “A broad activity screen in support of a chemogenomic map for kinase signalling research and drug discovery” (Biochem J, 2013), this text covers residual activity for one molecule.

As a reminder, the residual activity is the signal under treatment as a percentage of the control signal.

Experiment [1] has as its target T1, Ephrin type-B receptor 1 (Homo sapiens) (UniProt P54762).
T1 sequence (whole entry): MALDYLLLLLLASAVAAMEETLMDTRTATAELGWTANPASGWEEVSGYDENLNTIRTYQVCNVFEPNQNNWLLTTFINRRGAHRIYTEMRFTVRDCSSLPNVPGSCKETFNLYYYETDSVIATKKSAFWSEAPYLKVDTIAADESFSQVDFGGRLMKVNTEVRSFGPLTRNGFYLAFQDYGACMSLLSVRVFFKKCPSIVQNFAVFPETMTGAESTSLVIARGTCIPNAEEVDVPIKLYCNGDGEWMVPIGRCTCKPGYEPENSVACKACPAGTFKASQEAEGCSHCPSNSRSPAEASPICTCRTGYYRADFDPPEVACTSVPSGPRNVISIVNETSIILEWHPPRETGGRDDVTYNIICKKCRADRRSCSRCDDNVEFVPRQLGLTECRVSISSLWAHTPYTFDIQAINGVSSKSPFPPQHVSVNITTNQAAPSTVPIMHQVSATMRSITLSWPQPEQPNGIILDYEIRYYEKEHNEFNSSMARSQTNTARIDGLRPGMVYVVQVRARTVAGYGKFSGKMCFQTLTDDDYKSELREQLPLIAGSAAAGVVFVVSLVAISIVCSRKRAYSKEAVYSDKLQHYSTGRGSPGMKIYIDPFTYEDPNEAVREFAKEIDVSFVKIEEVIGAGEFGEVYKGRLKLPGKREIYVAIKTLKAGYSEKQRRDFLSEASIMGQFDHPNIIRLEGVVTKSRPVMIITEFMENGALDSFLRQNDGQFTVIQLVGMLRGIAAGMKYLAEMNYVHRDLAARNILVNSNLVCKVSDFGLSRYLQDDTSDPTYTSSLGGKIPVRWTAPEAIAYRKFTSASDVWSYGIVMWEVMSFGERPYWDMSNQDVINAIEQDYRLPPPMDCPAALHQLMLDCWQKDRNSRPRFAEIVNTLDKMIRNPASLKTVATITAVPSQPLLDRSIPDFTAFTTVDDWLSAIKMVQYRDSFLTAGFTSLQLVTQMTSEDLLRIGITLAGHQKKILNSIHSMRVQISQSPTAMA
The conditions noted are these: at 1 µM.

In experiment [2] the target is T1, Ephrin type-B receptor 1 (Homo sapiens). As to conditions: at 10 µM; call rule not given here.
In experiment [3] the target is T2, Ephrin type-B receptor 2 (Homo sapiens) (UniProt P29323).
T2 sequence (whole entry): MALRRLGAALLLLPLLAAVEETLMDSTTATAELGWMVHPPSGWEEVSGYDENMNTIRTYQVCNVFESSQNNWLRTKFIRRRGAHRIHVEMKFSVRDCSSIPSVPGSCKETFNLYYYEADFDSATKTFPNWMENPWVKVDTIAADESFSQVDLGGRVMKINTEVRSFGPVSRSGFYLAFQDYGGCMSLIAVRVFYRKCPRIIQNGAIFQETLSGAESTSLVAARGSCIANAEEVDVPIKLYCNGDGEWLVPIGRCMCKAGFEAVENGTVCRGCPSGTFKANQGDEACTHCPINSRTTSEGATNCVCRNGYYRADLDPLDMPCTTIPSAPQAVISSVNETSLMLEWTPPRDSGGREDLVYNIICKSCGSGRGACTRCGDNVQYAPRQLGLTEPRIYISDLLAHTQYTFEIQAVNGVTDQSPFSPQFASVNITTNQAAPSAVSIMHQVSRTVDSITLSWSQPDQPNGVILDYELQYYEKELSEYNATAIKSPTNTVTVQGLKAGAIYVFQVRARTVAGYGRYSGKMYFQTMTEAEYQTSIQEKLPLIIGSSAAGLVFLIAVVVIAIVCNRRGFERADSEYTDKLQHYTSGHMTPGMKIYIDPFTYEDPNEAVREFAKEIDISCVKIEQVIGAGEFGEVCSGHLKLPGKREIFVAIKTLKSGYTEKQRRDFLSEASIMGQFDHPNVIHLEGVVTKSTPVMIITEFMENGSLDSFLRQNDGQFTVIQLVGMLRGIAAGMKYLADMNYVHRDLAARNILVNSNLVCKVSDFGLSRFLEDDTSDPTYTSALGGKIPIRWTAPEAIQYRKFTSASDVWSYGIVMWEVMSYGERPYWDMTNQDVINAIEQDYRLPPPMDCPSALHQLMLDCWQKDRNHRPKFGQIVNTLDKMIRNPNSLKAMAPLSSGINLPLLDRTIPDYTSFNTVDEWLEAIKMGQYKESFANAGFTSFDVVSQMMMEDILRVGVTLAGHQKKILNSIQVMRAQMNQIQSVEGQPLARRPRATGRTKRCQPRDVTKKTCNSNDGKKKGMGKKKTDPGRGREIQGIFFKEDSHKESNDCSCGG
As to conditions: at 1 µM.

The target in experiment [4] is T2, Ephrin type-B receptor 2 (Homo sapiens). As to conditions: at 10 µM.
For experiment [5], the target named is T3, Ephrin type-B receptor 3 (Homo sapiens) (UniProt P54753).
T3 sequence (whole entry): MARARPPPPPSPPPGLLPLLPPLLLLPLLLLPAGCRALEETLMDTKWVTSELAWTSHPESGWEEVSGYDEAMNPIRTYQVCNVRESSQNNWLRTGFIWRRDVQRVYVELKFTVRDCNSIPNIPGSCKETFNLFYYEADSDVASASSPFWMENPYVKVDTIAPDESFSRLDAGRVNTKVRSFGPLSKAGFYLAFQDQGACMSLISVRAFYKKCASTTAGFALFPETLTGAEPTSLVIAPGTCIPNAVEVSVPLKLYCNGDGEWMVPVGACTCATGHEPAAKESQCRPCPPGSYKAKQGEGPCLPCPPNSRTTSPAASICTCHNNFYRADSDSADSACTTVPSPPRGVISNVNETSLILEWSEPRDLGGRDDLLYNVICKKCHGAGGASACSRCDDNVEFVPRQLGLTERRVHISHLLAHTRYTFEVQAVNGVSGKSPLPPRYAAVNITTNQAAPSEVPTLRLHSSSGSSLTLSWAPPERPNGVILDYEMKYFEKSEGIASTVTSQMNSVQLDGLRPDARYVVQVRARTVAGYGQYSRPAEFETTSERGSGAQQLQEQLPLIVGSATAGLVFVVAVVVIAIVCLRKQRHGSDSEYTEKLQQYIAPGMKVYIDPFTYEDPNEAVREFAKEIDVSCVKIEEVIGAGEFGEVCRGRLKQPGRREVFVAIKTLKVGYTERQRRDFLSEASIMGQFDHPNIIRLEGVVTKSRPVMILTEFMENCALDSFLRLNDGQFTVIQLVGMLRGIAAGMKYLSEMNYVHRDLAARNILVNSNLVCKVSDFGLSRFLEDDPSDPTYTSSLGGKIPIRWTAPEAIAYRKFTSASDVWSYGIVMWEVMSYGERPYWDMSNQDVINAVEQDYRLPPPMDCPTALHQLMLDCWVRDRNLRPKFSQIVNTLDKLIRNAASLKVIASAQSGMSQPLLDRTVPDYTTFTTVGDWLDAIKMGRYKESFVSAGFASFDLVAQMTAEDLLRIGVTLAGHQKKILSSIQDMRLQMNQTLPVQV
As to conditions: at 1 µM.

Experiment [6] concerns the target T4, Ephrin type-B receptor 4 (Homo sapiens) (UniProt P54760).
T4 sequence (whole entry): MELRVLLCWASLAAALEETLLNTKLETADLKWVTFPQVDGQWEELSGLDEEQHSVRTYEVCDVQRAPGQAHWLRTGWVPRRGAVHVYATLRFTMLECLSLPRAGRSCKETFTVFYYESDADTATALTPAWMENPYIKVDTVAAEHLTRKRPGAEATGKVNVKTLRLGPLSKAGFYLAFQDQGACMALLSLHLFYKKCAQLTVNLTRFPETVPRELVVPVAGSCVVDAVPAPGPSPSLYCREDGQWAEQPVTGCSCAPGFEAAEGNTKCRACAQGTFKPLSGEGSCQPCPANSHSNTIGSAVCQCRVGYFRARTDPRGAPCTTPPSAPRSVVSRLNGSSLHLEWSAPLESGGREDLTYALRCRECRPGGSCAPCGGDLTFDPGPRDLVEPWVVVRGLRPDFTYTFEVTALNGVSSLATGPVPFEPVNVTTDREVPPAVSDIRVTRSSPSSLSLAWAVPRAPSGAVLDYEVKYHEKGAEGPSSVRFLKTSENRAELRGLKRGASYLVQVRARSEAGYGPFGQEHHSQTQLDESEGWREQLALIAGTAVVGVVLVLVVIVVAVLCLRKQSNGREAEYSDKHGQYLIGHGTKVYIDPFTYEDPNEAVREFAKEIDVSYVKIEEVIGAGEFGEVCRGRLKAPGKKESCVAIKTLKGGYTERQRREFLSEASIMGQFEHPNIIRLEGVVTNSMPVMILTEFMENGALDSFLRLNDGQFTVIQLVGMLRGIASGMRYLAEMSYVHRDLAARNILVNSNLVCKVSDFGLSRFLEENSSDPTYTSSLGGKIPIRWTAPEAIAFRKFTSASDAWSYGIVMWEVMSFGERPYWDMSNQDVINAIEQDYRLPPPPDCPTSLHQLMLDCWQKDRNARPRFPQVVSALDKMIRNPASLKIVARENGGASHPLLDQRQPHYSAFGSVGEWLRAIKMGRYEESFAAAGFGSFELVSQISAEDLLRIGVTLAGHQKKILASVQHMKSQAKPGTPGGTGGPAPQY
The conditions noted are these: at 1 µM.

Experiment [7] has as its target T4, Ephrin type-B receptor 4 (Homo sapiens). As to conditions: at 10 µM.
The target in experiment [8] is Receptor tyrosine-protein kinase erbB-4 (Homo sapiens) (UniProt Q15303). As to conditions: at 1 µM.
Sequence of Receptor tyrosine-protein kinase erbB-4 (Homo sapiens) (Q15303 whole entry): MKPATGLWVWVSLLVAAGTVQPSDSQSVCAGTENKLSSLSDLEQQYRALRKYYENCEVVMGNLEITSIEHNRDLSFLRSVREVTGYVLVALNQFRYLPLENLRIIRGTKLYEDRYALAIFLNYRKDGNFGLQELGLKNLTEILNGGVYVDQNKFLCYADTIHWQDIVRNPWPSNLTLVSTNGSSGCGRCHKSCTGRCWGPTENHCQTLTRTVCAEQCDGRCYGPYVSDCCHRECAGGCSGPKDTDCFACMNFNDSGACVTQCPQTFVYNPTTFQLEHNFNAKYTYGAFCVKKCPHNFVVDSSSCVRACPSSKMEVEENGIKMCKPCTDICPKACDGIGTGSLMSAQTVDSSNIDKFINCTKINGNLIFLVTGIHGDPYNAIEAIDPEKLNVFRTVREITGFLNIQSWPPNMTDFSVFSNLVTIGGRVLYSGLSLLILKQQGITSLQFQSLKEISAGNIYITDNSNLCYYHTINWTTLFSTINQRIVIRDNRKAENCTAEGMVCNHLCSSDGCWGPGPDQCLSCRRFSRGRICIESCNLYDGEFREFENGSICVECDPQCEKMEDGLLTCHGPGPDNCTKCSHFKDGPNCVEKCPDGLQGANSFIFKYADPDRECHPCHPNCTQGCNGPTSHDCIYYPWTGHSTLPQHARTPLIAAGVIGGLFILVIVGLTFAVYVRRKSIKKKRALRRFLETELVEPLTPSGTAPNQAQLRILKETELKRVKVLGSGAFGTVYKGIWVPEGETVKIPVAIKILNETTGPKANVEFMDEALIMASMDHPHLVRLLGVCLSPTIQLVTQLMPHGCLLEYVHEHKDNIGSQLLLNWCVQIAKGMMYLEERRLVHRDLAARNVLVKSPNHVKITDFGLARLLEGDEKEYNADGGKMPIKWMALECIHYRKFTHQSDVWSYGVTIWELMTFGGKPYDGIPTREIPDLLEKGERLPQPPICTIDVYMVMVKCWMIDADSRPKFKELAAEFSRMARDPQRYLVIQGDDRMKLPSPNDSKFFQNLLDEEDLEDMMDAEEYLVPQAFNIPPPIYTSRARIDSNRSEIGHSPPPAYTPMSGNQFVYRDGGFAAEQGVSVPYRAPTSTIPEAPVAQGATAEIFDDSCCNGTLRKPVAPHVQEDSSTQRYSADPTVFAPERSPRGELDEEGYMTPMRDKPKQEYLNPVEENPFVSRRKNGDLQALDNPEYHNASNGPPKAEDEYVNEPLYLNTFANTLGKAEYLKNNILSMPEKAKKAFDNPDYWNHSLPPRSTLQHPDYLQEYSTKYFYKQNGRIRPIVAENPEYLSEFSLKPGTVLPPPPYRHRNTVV
The target is the same in experiment [9]. As to conditions: at 10 µM.
For experiment [10], the target named is Focal adhesion kinase 1 (Homo sapiens) (UniProt Q05397). The conditions noted are these: at 1 µM.
Sequence of Focal adhesion kinase 1 (Homo sapiens) (Q05397 2-1052 limits assumed): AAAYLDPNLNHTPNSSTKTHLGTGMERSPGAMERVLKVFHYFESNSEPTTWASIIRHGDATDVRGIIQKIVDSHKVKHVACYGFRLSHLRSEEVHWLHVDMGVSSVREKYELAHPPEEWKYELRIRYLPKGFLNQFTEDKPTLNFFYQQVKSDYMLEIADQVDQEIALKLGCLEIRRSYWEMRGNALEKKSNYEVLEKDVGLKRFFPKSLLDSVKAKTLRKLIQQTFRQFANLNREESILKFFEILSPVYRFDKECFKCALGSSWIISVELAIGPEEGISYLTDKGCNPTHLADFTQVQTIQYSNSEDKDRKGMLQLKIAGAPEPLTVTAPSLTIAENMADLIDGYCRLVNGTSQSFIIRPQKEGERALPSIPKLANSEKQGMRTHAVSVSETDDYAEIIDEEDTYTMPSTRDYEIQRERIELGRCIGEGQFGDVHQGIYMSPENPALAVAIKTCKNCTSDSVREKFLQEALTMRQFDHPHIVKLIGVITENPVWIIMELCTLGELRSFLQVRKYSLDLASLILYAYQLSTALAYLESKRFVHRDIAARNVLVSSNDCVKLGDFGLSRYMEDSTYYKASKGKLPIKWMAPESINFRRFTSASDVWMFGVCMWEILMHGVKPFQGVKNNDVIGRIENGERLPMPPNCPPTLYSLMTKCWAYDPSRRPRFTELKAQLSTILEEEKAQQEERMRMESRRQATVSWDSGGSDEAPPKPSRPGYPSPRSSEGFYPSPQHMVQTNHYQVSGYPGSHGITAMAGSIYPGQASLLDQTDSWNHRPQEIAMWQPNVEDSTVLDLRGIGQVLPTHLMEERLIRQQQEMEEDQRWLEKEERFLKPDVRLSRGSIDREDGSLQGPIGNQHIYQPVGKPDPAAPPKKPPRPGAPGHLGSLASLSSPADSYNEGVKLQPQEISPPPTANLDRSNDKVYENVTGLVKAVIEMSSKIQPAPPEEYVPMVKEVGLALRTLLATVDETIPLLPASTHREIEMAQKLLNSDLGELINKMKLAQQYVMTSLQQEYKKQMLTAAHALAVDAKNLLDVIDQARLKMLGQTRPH

Turning to `CC(C)n1cnc2/c(=N/c3cccc(Cl)c3)nc(NCCO)[nH]c21`, the residual activity in experiment [1] was 81%; in [2] it was 20%; in experiment [3], 102%; in experiment [4] it was 35%; in [5], 108% (inactive); in experiment [6] it was 67%. Moreover, the residual activity turned out to be 22% in [7], 94% in experiment [8], 107% in experiment [9] and 46% in experiment [10].
